RGS16-Gao HTS: RGS16-Galphao interaction regulator (human); hit rate 0.38% among 220,000; O15492+P09471; bead-based flow cytometry RGS16-Galphao binding, fluorescence; actives lie on both sides; AID 1441; binding response (% of control), % at 10 µM;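 further: Galphao activated by GDP with aluminum fluoride before binding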
Avidin bead fluor: compound fluoresces at 488/530 nm on avidin beads; AID 1775; hit rate 0.38% among 220,000; compound fluorescence 488/530 nm, flow cytometry; active compounds read high; fluorescence (KMESF) at 10 µM; in the data active means fluorescence above about 47
RGS7-Gao: modulates binding of RGS7 to human Galphao | hit rate 0.35% among 220,000 | binding response (% of control), % at 10 µM | Multiplexed bead flow cytometry; actives lie on both sides; in the data active means binding response below about 49% or above about 150%; inconclusive means no clear call, values can overlap the other calls; inactive means in between;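 further: fluorescent Galphao held in activated GDP-AlF4 state binding bead-coupled RGS7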
RGS4-Gao reg: human RGS4-Galphao interaction regulation. Multiplexed bead flow cytometry, RGS4-Galphao binding; actives lie on both sides. hit rate 0.33% among 220,000. binding response (% of control), % at 10 µM; in the data active means binding response below about 49% or above about 150%; inactive means in between;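 further: fluorescent Galphao activated with aluminum fluoride binding bead-coupled RGS4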
GSH fluor: compound fluoresces at 488/530 nm on GSH beads; fluorescence (KMESF) at 10 µM; hit rate 0.25% among 190,000; AID 1776; GSH beads flow cytometry, compound fluorescence 488/530 nm; active compounds read high; in the data active means fluorescence above about 89;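 further: glutathione beads carrying GST-tagged Bcl family fusion proteins plus one bare bead set; values are compound well signal with DMSO vehicle wells as background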
RGS8-Gao reg: regulators of human RGS8-Galphao interaction. hit rate 0.34% among 220,000. P09471. AID 1423. response (percent of control binding), % at 10 µM. multiplexed bead flow cytometry, RGS8-Galphao binding; actives lie on both sides; in the data active means response below about 60% or above about 140%; inactive means in between;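 further: Galphao activated as the GDP aluminium fluoride complex binding bead-coupled RGS8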
RGS-Gao: modulates binding between human RGS4 and Galphao; shares compounds with RGS16-Gao HTS; multiplexed bead flow cytometry, RGS–Galpha-o binding; RGS4–Galpha-o binding response, % at 10 µM; hit rate 99% among 1,600; AID 1504;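 further: fluorescently labeled Galpha-o bound to GDP with aluminium fluoride binding biotinylated RGS beads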
Target sequence (P09471 whole entry, looked up): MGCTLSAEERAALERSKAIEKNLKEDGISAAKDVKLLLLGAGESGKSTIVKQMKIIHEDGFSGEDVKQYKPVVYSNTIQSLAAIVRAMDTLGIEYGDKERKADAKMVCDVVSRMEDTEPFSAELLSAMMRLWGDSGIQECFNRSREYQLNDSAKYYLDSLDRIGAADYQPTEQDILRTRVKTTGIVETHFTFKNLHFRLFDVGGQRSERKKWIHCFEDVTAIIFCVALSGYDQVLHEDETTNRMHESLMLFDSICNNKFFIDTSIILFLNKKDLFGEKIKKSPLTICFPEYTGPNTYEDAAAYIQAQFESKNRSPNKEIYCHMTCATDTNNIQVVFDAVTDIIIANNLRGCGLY
Target sequence (P49798 whole entry, looked up): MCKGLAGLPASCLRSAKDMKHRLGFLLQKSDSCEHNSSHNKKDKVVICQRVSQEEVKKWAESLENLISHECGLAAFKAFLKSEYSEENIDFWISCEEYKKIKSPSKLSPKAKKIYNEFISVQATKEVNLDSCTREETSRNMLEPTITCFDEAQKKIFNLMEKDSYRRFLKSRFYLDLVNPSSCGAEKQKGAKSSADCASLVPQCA
Biotin-avidin: interferes with biotinylated probe binding to avidin beads | shares compounds with RGS16-Gao HTS | 1,700 tested, under 10 active | AID 1783 | inhibition, % at 10 µM | streptavidin beads, fluorescein-biotin binding, flow cytometry;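 active means inhibition above 50%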;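 further: median green fluorescence of gated singlet beads compared with DMSO control wells; 0% = DMSO wells and 100% = complete loss of bead fluorescence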
RGS8-Gao confirm: RGS8-Galphao interaction regulation, single point confirmation | shares compounds with RGS16-Gao HTS | bead-based flow cytometry RGS8-Galphao binding, fluorescence; actives lie on both sides | binding response (% of control), % at 10 µM | hit rate 3% among 1,700; in the data active means binding response below about 72% or above about 130%; inactive means in between;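 further: Galphao activated as GDP AlF4 complex before binding bead RGS8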
RGS7-Gao confirm: confirmation of regulators of human RGS7-Galphao interaction | shares compounds with RGS16-Gao HTS | bead-based flow cytometry RGS7-Galphao binding; actives lie on both sides | response (percent of control binding), % at 10 µM | hit rate 7.8% among 1,700 | AID 1837; in the data active means response below about 75% or above about 130%; inactive means in between;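 further: fluorescent Galphao activated with GDP and aluminum fluoride binding bead-coupled RGS7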
RGS16-Gao single: confirmation of regulators of human RGS16-Galphao interaction; shares compounds with RGS16-Gao HTS; bead-based flow cytometry, RGS16-Galphao binding; actives lie on both sides; AID 1838; hit rate 4% among 1,700; response (% of control binding), % at 10 µM; in the data active means response below about 74% or above about 130%; inactive means in between;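 further: Galphao activated as the GDP aluminium fluoride complex binding bead-coupled RGS16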
RGS4-Gao confirm: RGS4-Galphao interaction regulation, single point confirmation | shares compounds with RGS16-Gao HTS | RGS4-Galphao binding, multiplexed bead flow cytometry; actives lie on both sides | binding response (% of control), % at 10 µM | hit rate 4% among 1,700 | AID 1840; in the data active means binding response below about 74% or above about 130%; inactive means in between
RGS19-Gao conf: confirmation of regulators of human RGS19-Galphao interaction | AID 1841 | bead-based flow cytometry RGS19-Galphao binding; actives lie on both sides | shares compounds with RGS16-Gao HTS | response (percent of control binding), % at 10 µM | hit rate 5% among 1,700; in the data active means response below about 50% or above about 160%; inactive means in between;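 further: 100% = no compound control and 0% = blank background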
* hit, by the source's call; ? = inconclusive; · = no result shown; [ ] = another dose, or the depositor's remark. Sampled rows, rich in hits. Any-hit rate of the full collection: about 1.2%. Unless noted, how the calls were made is not given here.

SMILES	RGS16-Gao HTS	Avidin bead fluor	RGS7-Gao	RGS4-Gao reg	GSH fluor	RGS8-Gao reg	RGS-Gao	Biotin-avidin	RGS8-Gao confirm	RGS7-Gao confirm	RGS16-Gao single	RGS4-Gao confirm	RGS19-Gao conf
CCCCOC(=O)c1ccc(NC(=O)c2ccccc2OC)cc1	18*	2	79	77	7	70	77*	1	102	106	102	104	102
CCOC(=O)c1sc(NC(=O)CSc2nnc(Cc3ccccc3)o2)c(C#N)c1C	19*	17	135	101	32	75	101*	-1	70*	143*[activator]	51*	94	33*
Cc1ccc(C(=O)NNC2=NCCC2)cc1	97	6	102	98	38	97	·	·	·	·	·	·	·
COC(=O)C1C(c2ccc(OC)cc2)C(C(=O)OC)S(=O)(=O)C(CCN2CCCCC2)S1(=O)=O (stereo not given)	96	10	?	98	16	98	·	·	·	·	·	·	·
NS(=O)(=O)c1ccc(N/N=C/c2ccc(O)c(O)c2O)c([N+](=O)[O-])c1	20*	-1	?	69	·	39*	69*	-9	43*	35*	42*	71*	-0.4*
O=C(CSc1nnc(-c2ccc(C(F)(F)F)cn2)s1)c1ccccc1	101	3	?	103	·	100	·	·	·	·	·	·	·
CCCc1ccc(OCc2ccccc2)c2c(=O)cc(C(=O)OCC)oc12	96	8	?	93	·	98	·	·	·	·	·	·	·
CCc1cc2ccccc2nc1SCC(=O)Nc1cc(C)on1	116	12	105	106	25	108	·	·	·	·	·	·	·
CCOC(=O)C(c1ccccc1)C(Nc1ccccc1)c1ccccn1 (stereo not given)	91	6	?	93	·	95	·	·	·	·	·	·	·
O=C1CC(c2ccc(S(=O)(=O)NCCOc3ccccc3)cc2)CN1 (stereo not given)	·	·	·	·	33	·	·	2	101	97	100	97	103
Cc1ccc2nc(SC(C(=O)c3ccccc3)c3ccccc3)nc(C)c2c1 (stereo not given)	107	16	101	102	5	104	·	·	·	·	·	·	·
Nc1nc(SCc2ccc(Cl)cc2Cl)nc2nc3c(cc12)CCCC3	105	2	96	97	12	100	·	·	·	·	·	·	·
Cc1[nH]n(-c2ccccc2)c(=O)c1/C=N/Nc1nncc(-c2ccccc2)n1	·	·	·	·	17	·	·	1	95	89	91	93	59
O=C(NCCCN1CCCC1)C1CCN(C(=O)c2cc3sccc3n2Cc2ccc(F)cc2)CC1	262	193*	181*[activator]	134	31	121	134*	·	·	·	·	·	·
Cc1ccc(NC2(c3nnnn3-c3c(C)cccc3C)CCCCC2)cc1	281*[activator]	13	112	116	4	135	116*	-1	98	93	99	97	99
Cc1sc2ncn(CC(=O)NCCCC(=O)N3CCN(c4ccccn4)CC3)c(=O)c2c1C	99	10	100	96	14	98	·	·	·	·	·	·	·
Cc1cc(=S)cc(C)n1CCO	0	0	104	100	24	53*	100*	0	95	99	99	97	97
